Tau ThT inhib: qHTS for Inhibitors of Tau Fibril Formation, Thioflavin T Binding; Microtubule-associated protein tau (Homo sapiens), P10636; recombinant tau K18 P301L, heparin-induced fibrillization, ThT fluorescence; Potency, µM (top dose mostly 57.4 µM), for the others: at the top dose activity, negative = inhibition, hits mostly inhibitors; 270,000 compounds, 2.1% hits; note: potency is the fitted concentration of half-maximal effect; % is set by controls: 0 for no effect and ±100 for the full control effect; nearly all actives have a fitted effect of over 55% in size
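Heparin-induced (20 uM) aggregation of recombinant human K18 P301L tau, 15 uM unlabeled with 0.24 uM labeled, pH 7 acetate buffer, 6 hr at 37 C with compound. Fibrils quantified by 30 uM ThT fluorescence after 1 hr ambient incubation.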
Tau fibril FP: qHTS for Inhibitors of Tau Fibril Formation, Fluorescence Polarization | AID 1468, 2008 | K18 P301L tau heparin fibrillization, Alexa594 FP, 6 h | 280,000 compounds, 0.39% hits | Potency, µM (doses to about 57.7 µM), inactives show top-dose activity, negative = inhibition, hits mostly inhibitors; note: potency is the fitted concentration of half-maximal effect; % is set by controls: 0 for no effect and ±100 for the full control effect; nearly all actives have a fitted effect of over 55% in size
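Heparin (20 uM) drove fibril formation of recombinant tau K18 P301L, 15 uM unlabeled with 0.24 uM Alexa 594 label, for 6 hr at 37 C in 100 mM sodium acetate pH 7. Fluorescence polarization (555/632 nm) read 1 hr after 30 uM ThT.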
JMJD2E inh: qHTS Assay for Inhibitors of Human Jumonji Domain Containing 2E (JMJD2E). Lysine-specific demethylase 4E (Homo sapiens), B2RXH2. JMJD2E catalytic domain, FDH-coupled NADH fluorescence (FDH is formaldehyde dehydrogenase). Potency, µM (series often up to 57.1 µM), inactives show at the highest dose activity change, negative = inhibition, hits mostly inhibitors. 230,000 compounds, 1.6% hits; active = well fitted inhibition curve with a large enough effect, not every such curve was filed as active; inconclusive = small, poorly fitted or top-dose-only effect, or another doubt; inactive = no such curve, though single readings can be large or run the other way;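 note: potency is the fitted concentration of half-maximal effect; 0% = wells with enzyme and -100% = buffer wells without enzyme; nearly all actives have a fitted effect of over 50% in size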
CBFb-RUNX1 inh: qHTS Assay for Compounds Blocking the Interaction Between CBF-beta and RUNX1 for the Treatment of Acute Myeloid Leukemia | Potency, µM (titrated, usually from 59.8 µM), inactives show at the top dose activity, negative = inhibition, usual class: inhibitors | 230,000 tested, under 10 active | AlphaScreen CBFb-His/RUNX1-biotin binding, biochemical | AID 1477, 2009; note: % of control where 0% means no effect
Target sequence (Q01196 whole entry, looked up): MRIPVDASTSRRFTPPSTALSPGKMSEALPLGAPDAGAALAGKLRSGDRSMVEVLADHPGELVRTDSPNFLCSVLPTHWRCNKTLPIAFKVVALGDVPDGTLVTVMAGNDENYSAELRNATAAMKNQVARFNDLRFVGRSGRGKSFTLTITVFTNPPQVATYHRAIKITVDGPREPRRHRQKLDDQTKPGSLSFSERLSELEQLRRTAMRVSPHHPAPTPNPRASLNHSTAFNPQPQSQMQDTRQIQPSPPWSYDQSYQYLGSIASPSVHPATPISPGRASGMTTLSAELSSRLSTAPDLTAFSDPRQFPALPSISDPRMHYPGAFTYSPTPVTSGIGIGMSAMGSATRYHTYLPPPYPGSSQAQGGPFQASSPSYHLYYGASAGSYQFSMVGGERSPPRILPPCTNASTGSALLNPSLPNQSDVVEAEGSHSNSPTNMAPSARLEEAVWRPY
Target sequence (Q13951 whole entry, looked up): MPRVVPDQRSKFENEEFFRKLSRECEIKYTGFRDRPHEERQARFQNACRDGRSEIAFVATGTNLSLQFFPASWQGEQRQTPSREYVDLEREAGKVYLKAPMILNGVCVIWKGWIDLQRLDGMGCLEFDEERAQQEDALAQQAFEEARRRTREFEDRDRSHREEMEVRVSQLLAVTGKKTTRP
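Bead-based AlphaScreen assay; binding partners His-tagged CBF-beta and biotinylated RUNX1 at 30 nM each. Compound exposure 15 min after a 20-min protein preincubation; bead step 90 min; all steps at room temperature.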
LMNA splice mod: qHTS Assay for Modulators of Lamin A Splicing; AID 1487, 2009; HeLa LMNA splicing GFP/RFP minigene ratio, 48 h; 200,000 compounds, 0.01% hits; Potency, µM (highest dose often 46.1 µM), inactives show at the top dose ratio change, negative = inhibition, actives largely listed as inhibitors; active = well fitted inhibition curve with a large enough effect in the signal ratio, with a control signal flat, not every such curve was filed as active; inconclusive = small, poorly fitted or top-dose-only effect, or effect the other way, or a change in a side signal; the % refers to the signal ratio; note: potency is the fitted concentration of half-maximal effect; % is set by controls: 0 for no effect and ±100 for the full control effect
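S3 HeLa stable clones carrying a lamin A-EGFP splicing minigene plus DsRed2 were seeded at 600 cells/well in Opti-MEM with 2% FBS, pin-dosed and incubated 48 h at 37°C. Acumen cytometry (488 nm) gave the GFP/RFP total-intensity ratio.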
Tau fluor counter: Counterscreen qHTS for Inhibitors of Tau Fibril Formation, Fluorescence Polarization. Potency, µM (doses to about 57.7 µM), for the others: at the top dose activity change, negative = decrease. 280,000 compounds, 0.93% hits. tau K18 P301L Alexa594 fluorescence, heparin fibrillization. AID 1463, 2008; note: potency is the fitted concentration of half-maximal effect; % is set by controls: 0 for no effect and ±100 for the full control effect; nearly all actives have a fitted effect of over 55% in size
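Human tau K18 P301L (15 uM unlabeled, 0.24 uM Alexa 594-labeled) in 100 mM sodium acetate pH 7 with 20 uM heparin, 6 hr at 37 C. ThT 30 uM added, 1 hr ambient; Alexa 594 FP and total fluorescence read at 555/632 nm.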
* = called active by the depositor; ? = inconclusive; / = no result shown; [ ] = dose if it differs, or a comment. Compounds with a hit are over-represented: about 3.2% of the library has one in this group of screens. Unless noted, calls come from the whole dose curve; as a rule, active = well fitted curve in the direction sought with a large enough effect; inconclusive = small, poorly fitted or top-dose-only effect, or another doubt; inactive = no such curve, though single readings can be large; an effect the other way counts as inactive or inconclusive.

SMILES	Tau ThT inhib	Tau fibril FP	JMJD2E inh	CBFb-RUNX1 inh	LMNA splice mod	Tau fluor counter
COc1ccc([C@@H]2CC(=O)c3c(O)cc(O[C@@H]4O[C@H](CO)[C@@H](O)[C@H](O)[C@H]4OC4O[C@@H](C)[C@H](O)[C@@H](O)[C@H]4O)cc3O2)cc1O (stereo partly specified)	/	/	/	-15%	/	/
CCCc1nnc(NC(=O)c2nc(SCC)ncc2Cl)s1	-7%	-1%	/	/	/	-8%
CCOc1ccc(CN(C(=O)c2cc(=O)c3cc(Cl)ccc3o2)C2CCS(=O)(=O)C2)cc1 (stereo unspecified)	-16%	-1%	/	/	/	-17%
COc1ccc(-c2nc(SCC(=O)Nc3ccc4c(c3)OCCO4)c(-c3ccc(F)cc3)[nH]2)cc1OC	-12%	5%	/	/	/	6.3µM*[quencher]
CC(=O)c1ccc(N=Nc2ccc(C)cc2)cc1	4.5µM*	3%	0%	?	9%[46 µM]	-25%
COc1ccc(-n2nc3cc(C)c(N)c(Br)c3n2)cc1	14µM*	?	?	4%	?	?
O=C(N/N=C/c1c[nH]c2ccccc12)c1cc(-c2cccc3ccccc23)n[nH]1	?	4%	?	-10%	?	10µM*[quencher]
COc1ccc(-c2oc3ccccc3c(=O)c2O)cc1	-4%	-4%	?	-4%[21.7 µM]	/	-1%
Cc1cc(/C=C2/C(=O)N(C)C(=S)N2C)ccc1N1CCCC1	4µM*	-3%	-18%	-11%	1%[46 µM]	?
CC(=O)N[C@H]1CSSC[C@@H](C(=O)N2CCC[C@H]2C(=O)N2CCC[C@H]2C(=O)N[C@@H](CCCCN)C(=O)N[C@@H](CC(=O)O)C(N)=O)NC(=O)CNC(=O)[C@H](Cc2c[nH]c3ccccc23)NC(=O)[C@H](CCCNC(=N)N)NC(=O)[C@@H](Cc2ccc3ccccc3c2)NC(=O)[C@H](Cc2cnc[nH]2)NC(=O)[C@H](CCC(=O)O)NC1=O	/	/	/	11%	/	/
CS(=O)(=O)N(Cc1ccccc1)c1ccc(C(=O)Nc2cccc(Cl)c2)cc1	10%	?	/	/	/	?
N#C/C(=C\c1ccc(-c2ccc(C(=O)O)cc2)o1)C(=O)Nc1ccccc1C(=O)O	2.5µM*	2%	/	/	/	-25%
S=C(NCc1cccs1)Nc1cccc(Cl)c1	-3%	-4%	9%	12%	-25%	-25%
COc1c(O)cc(O)cc1O	-12%	-10%	-18%	-18%	/	-19%
CCc1ccc(S(=O)(=O)/N=C2\C=CC(=O)c3ccccc32)cc1	18µM*	?	-22%	?	/	?
COc1ccc(SN=C2C(C)=CC(=O)C=C2C)cc1	2.8µM*	?	-4%	-1%	-6%[46 µM]	?
Cc1cc(O)c(Oc2cc(C)cc(O)c2O)c(O)c1	5.6µM*	?	13µM*	-7%	/	?
O=C(O)CCCCCN1C(=O)/C(=C/c2ccncc2)SC1=S	?	-5%	22µM*	-3%	-18%	6%
Cc1cc(/C=C2\NC(=S)N(C)C2=O)ccc1N1CCCC1	?	?	-8%	4%	/	-28%
CCOC(=O)C1=C(C)OC2(O)c3ccccc3C(=O)C12O (stereo unspecified)	2µM*	1.4µM*	?	-1%	/	-16%
CC1CCN(S(=O)(=O)N2CCC(C(=O)NCc3ccccc3Cl)CC2)CC1	7%	-13%	/	/	-14%[46 µM]	-7%
CCn1cc(/C=C/C(=O)Nc2ccn(Cc3c(F)c(F)cc(F)c3F)n2)cn1	22µM*	?	3%	-2%	-4%	-9%
CCCC[C@H](NC(C)=O)C(=O)N[C@@H](CCC(=O)O)C(=O)N[C@@H](Cc1cnc[nH]1)C(=O)N[C@H](Cc1ccccc1)C(=O)N[C@@H](CCCN=C(N)N)C(=O)N[C@H](Cc1c[nH]c2ccccc12)C(=O)NCC(N)=O	/	/	/	-4%	/	/
COc1cc(-c2nc(Cc3c(F)cccc3Cl)no2)cc(OC)c1OC	?	-14%	?	-11%	2%	16µM*[quencher]
O=C(N/N=C/c1c[nH]c2ccccc12)c1cc(-c2ccc3ccccc3c2)n[nH]1	3%	6%	5%	1%	?	5%
SMILES	Tau ThT inhib	Tau fibril FP	JMJD2E inh	CBFb-RUNX1 inh	LMNA splice mod	Tau fluor counter
Cc1c(N2C(=O)/C(=C\c3ccccc3O)SC2=S)c(=O)n(-c2ccccc2)n1C	32µM*	?	1%	-1%	/	-26%
Oc1sc(C=Nc2ccc(F)cc2)c2ccccc12	-10%	-5%	?	9%	12%	-30%
O=C(CSc1ncn[nH]1)CSc1ncn[nH]1	-13%	-5%	3.5µM*	11%	-3%[46 µM]	-10%
COC(=O)C1=C(C(=O)OC)SC2(S1)C(C(=O)OC)=C(C(=O)OC)SC1=C2c2cc(C)ccc2NC1(C)C	13µM*	?	-9%	-1%	8%	?
Cc1ccc(/C=N/Nc2cn[nH]c(=O)n2)o1	-15%	-6%	-7%	-14%	-13%[46 µM]	-3%
COC(=O)CCc1sc(Nc2ccc(OC)cc2)nc1-c1ccc(OC)cc1	?	10%	/	/	/	18µM*[quencher]
Cc1[nH]c2ccccc2c1/C=C/c1nc2ccccc2c(=O)n1CCO	?	17%	?	6%	?	10µM*[quencher]
Cn1cccc1/C=C1\SC(=Nc2cccc(O)c2)NC1=O	7.1µM*	11%	6%	?	/	?
CN(C)C(=O)Nc1ccc(Oc2ccc(Cl)cc2)cc1	/	/	/	18%	/	/
CCOC(=O)c1cccc(NC(=O)NCc2ccc3c(c2)CCN3C(=O)CC)c1	?	?	/	/	22%[46 µM]	18µM*[quencher]
O=C(NCc1ccc(Cl)cc1)C1CCN(S(=O)(=O)Cc2ccccc2)CC1	-5%	2%	/	/	/	-5%
COc1ccc(-c2nnc3n2N=C(c2c(OC)cccc2OC)CS3)cc1OC	/	/	/	7%	/	/
CCN(CC)CCN1c2ccccc2Sc2ccc3ccccc3c21	?	2%	?	7%	/	?
Nc1n[nH]c(=S)n1/N=C1/C(=O)Nc2ccccc21	18µM*	?	7.1µM*	-2%	/	-25%
COc1cc(OC)nc(-n2ncc(Br)c(Br)c2=O)n1	10µM*	?	-2%	2%	?	-13%
COCCCn1c(=N)c(S(=O)(=O)c2ccccc2)cc2c(=O)n3cccc(C)c3nc21	-6%	1%	/	/	/	0%
CC1(C)CC(=O)c2c(oc3cc(O)c(O)cc23)C1	28µM*	?	13µM*	?	16%	?
COc1ccccc1N/C=C/c1onc(C)c1[N+](=O)[O-]	?	1%	1%	-28%	-6%[46 µM]	-12%
CCOc1ccc(NC(=S)/C(=C(\[O-])c2ccc(C)c([N+](=O)[O-])c2)[n+]2ccccc2)cc1	25µM*	10%	-7%	-18%	-1%	-25%
COc1cccc(CNS(=O)(=O)c2ccc3[nH]c4c(c3c2)CCCCC4)c1	-9%	?	/	/	?	13µM*[quencher]
